The record followed here is PubChem BioAssay (EPA / NIEHS).

The structures appear in SMILES notation. “And” between values parts separate entries of the source, which are not always exact repeats. Equal values may be shown once. Results filed as inconclusive are left out. Where a structure was tested more than once in an assay, its records may differ in their call. The source made the active and inactive calls. The calls were made as follows: active = hit-call score of the fitted dose curve at least 0.9, where 1 is the maximum; inconclusive = response in the unintended direction; inactive = score below 0.9.

Sequence of Retinoic acid receptor RXR-alpha (Homo sapiens) (P19793 whole entry, looked up, the tested form may be a part): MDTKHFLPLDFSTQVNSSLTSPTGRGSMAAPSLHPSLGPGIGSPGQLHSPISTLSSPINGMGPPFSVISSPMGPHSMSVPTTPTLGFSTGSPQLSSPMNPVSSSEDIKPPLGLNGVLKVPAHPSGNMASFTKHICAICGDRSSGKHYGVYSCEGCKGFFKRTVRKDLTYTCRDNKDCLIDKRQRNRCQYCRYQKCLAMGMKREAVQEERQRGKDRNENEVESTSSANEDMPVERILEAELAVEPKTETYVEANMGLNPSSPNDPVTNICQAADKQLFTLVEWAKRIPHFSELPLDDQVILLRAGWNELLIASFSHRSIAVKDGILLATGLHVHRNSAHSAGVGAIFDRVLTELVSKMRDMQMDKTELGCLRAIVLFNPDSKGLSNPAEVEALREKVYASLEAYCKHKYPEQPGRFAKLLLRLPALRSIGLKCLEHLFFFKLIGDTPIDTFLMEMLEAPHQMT

In this assay the target is Retinoic acid receptor RXR-alpha (Homo sapiens) (UniProt P19793). Kind of assay: OT_NURR1_NURR1RXRa_1440: Odyssey Thera (OT) 24-hour HEK293T Protein Complementation Assay for Nurr1/retinoid X receptor (RXR) (AID 2283386). As for the experimental part:
OT_NURR1_NURR1RXRa_1440 is a cell-based assay that uses HEK293T, a human kidney cell line, with measurements taken at 24 hours after chemical dosing in a 384-well plate.OT_NURR1_NURR1RXRa_1440 is one of one assay component(s) measured or calculated from the OT_NURR1_NURR1RXRa_1440 assay. It is designed to make measurements of protein fragment complementation, a form of binding reporter, as detected with fluorescence intensity signals by Protein-fragment Complementation technology.Data from the assay component OT_NURR1_NURR1RXRa_1440 was analyzed into 1 assay endpoint. This assay endpoint, OT_NURR1_NURR1RXRa_1440, was analyzed in the positive analysis fitting direction relative to DMSO as the negative control and baseline of activity. Using a type of binding reporter, measures of receptor for gain-of-signal activity can be used to understand the binding at the pathway-level as they relate to the gene RXRA. Furthermore, this assay endpoint can be referred to as a primary readout, because the performed assay has only produced 1 assay endpoint. To generalize the intended target to other relatable targets, this assay endpoint is annotated to the nuclear receptor intended target family, where the subfamily is non-steroidal.
Protein-fragment complementation assay, or PCA, is a method for the identification and quantification of protein-protein interactions. In the PCA, the proteins of interest ("bait" and "prey") are each covalently linked to fragments of a third protein (e.g. DHFR, which acts as a "reporter"). Interaction between the bait and the prey proteins brings the fragments of the reporter protein in close proximity to allow them to form a functional reporter protein whose activity can be measured.
As to `Brc1ccc(Oc2ccccc2)cc1`, the compound was called inactive.
Same read-out and setting: under `O=Cc1ccco1` stands “inactive”.
As to `Cc1ccc(N)cc1`, the AC50 is 50 µM (active) and the call was inactive.
For the compound `CCC12COCN1COC2`, the compound was called inactive.
In the case of `O=C(O)C1C2CCC(O2)C1C(=O)O` (stereo not given), the result was inactive and the AC50 was 32 µM (active).
As for `Nc1ccc(Cc2ccc(N)cc2)cc1`, the result was inactive.
On the same count and under the same terms, to `CCNS(=O)(=O)C(F)(F)C(F)(F)C(F)(F)C(F)(F)C(F)(F)C(F)(F)C(F)(F)C(F)(F)F` belongs “inactive”; to `O=[N+]([O-])c1ccc(Oc2ccc(Cl)cc2Cl)cc1`, “inactive”.
The same measure, in the same setting: under `Clc1ccccc1Cl` stands “inactive”.
Same read-out and setting: to `CCCCCCCCOC(=O)c1ccc(C(=O)OCCCCCCCC)c(C(=O)OCCCCCCCC)c1` belongs “inactive”.
For `Clc1ccc(Cl)c(Cl)c1`, the call was inactive.
Still for that read-out and setting: to `CS(=O)(=O)NC(=O)c1cc(Oc2ccc(C(F)(F)F)cc2Cl)ccc1[N+](=O)[O-]` belongs “inactive”.
Regarding `ClCCOCCCl`, the call was inactive.
On to `CCCCOC(=O)c1ccccc1C(=O)OCc1ccccc1`, for which the call was inactive.
Still for that read-out and setting: to `COC(=O)Nc1nc2ccccc2[nH]1` belongs “inactive”; to `OCCOCCO`, “inactive”; to `CN(C)[C@@H]1C(=O)C(C(N)=O)=C(O)[C@@]2(O)C(=O)C3=C(O)c4c(O)cccc4[C@@](C)(O)[C@H]3C[C@@H]12`, “inactive”.
On the same count and under the same terms, under `O=C(Oc1ccc(Br)cc1)N1CCN2CCC1CC2` stands “inactive”; under `CC(C)(C)OOC(C)(C)CCC(C)(C)OOC(C)(C)C`, “inactive”; under `Cc1ccc([N+](=O)[O-])cc1`, “inactive”.
The same measure, in the same setting: to `CN(C)c1ccccc1` belongs “inactive”.
Consider `CCCCCCCCn1sccc1=O`, for which the concentration at half-maximal activity (AC50) is 12 µM (active).
Consider `Cc1cccc(N)c1N`, for which the compound was called inactive.
As for `c1ccc(NNc2ccccc2)cc1`, the AC50 is 82.8 µM (active) and the outcome was inactive.
Turning to `Clc1ccc(C(c2ccc(Cl)cc2)C(Cl)(Cl)Cl)cc1`, the compound was called inactive.
Regarding `C[C@]12C=CC3=C4CCC(=O)C=C4CC[C@H]3[C@@H]1CC[C@@H]2O`, the AC50 was 12 µM (active) and 12.5 µM (active) and 12.6 µM (active); the compound was called inactive.
For `[As]#[In]`, the compound was called inactive.
As to `CC(C)COC(=O)c1ccccc1C(=O)OCC(C)C`, the compound was classed as inactive.
On the same count and under the same terms, to `Cc1ccc(N)c(N)c1` belongs “inactive”.
As to `[Cl-].[Cl-].[Hg+2]`, the AC50 is 11.4 µM (active).
As for `OCCCl`, the outcome was inactive.
On the same count and under the same terms, to `CCCCCOC(=O)c1ccccc1C(=O)OCCCCC` belongs “inactive”; to `Cc1ccc(N=C=O)cc1N=C=O`, “inactive”.
Turning to `Clc1ccc(C(c2ccc(Cl)cc2)C(Cl)Cl)cc1`, the AC50 is 80.9 µM (active).
With `CCC[CH2][Sn]([Cl])([CH2]CCC)[CH2]CCC`, the compound was called inactive.
Regarding `C=CCc1ccc2c(c1)OCO2`, the compound was called inactive.
